PubChem BioAssay (EPA / NIEHS)
Activity calls are given as the source filed them. How the source made its calls: active means hit-call score of the fitted dose curve at least 0.9, where 1 is the maximum; inactive means score below 0.9.

Tests used:
[1] = ATG_GLI_CIS: Attagene CIS-FACTORIAL HepG2 Assay for human Zinc Finger Protein GLI1 (AID 2282945); conditions: HepG2, Attagene cis-factorial reporter mRNA, GLI element; actives raise or lower the signal
In short: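 HepG2 cells transiently transfected with cis-promoter multiplexed reporter units report endogenous transcription factor activity. After 24 h chemical exposure, reporter mRNA was quantified by RT-PCR, 6-FAM labelling, HpaI digestion and capillary electrophoresis, with bidirectional fitting against DMSO.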

[2] = target: Bile acid receptor (Homo sapiens) (UniProt Q96RI1); experiment: ATG_IR1_CIS: Attagene CIS-FACTORIAL HepG2 Assay for human Nuclear Receptor Subfamily 1 Group H Member 4 (NR1H4), IR1 submotif (AID 2282946); conditions: IR1 reporter transcription, actives raise or lower the signal
Chain of Bile acid receptor (Homo sapiens) (Q96RI1 whole entry, looked up): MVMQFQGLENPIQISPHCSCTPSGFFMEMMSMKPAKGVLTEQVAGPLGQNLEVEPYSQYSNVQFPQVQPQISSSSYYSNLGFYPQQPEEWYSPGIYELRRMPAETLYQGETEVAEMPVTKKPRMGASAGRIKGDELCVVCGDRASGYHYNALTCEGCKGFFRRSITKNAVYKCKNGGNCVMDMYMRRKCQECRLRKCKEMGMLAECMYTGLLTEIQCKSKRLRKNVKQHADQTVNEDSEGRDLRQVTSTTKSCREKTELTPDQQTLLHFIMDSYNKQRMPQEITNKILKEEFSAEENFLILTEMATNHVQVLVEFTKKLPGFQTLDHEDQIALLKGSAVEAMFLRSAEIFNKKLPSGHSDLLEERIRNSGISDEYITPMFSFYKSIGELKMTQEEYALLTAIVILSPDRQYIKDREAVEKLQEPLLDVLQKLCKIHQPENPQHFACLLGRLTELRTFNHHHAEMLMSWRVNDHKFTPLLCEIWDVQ
In short: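 Readout: reporter transcript levels by RT-PCR with fluorescent capillary electrophoresis, from HepG2 cells transiently transfected with multiplexed cis-regulated reporters and dosed 24 h. Gain- or loss-of-signal fitted versus DMSO negative control.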

[3] = ATG_GRE_CIS: Attagene CIS-FACTORIAL HepG2 Assay for human Glucocorticoid Response Elements (GRE) (AID 2282947); conditions: HepG2 GRE cis-reporter, Attagene multiplex mRNA; actives raise or lower the signal
In short: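 Cells (HepG2) bearing transfected cis-promoter reporter transcription units were treated with chemical for 24 hours. Reporter mRNA was measured via RT-PCR with capillary electrophoresis, and activity was fitted in both directions relative to DMSO.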

[4] = ATG_ISRE_CIS: Attagene CIS-FACTORIAL HepG2 Assay for human Interferon Regulatory Factor 1 (IRF1) binding to an Interferon-Stimulated Response Element (ISRE) (AID 2282948); conditions: HepG2 ISRE cis-reporter (Attagene), mRNA transcription readout; actives raise or lower the signal
In short: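 Multiplexed mRNA reporter readout in human liver HepG2 cells: cis-element-driven reporters transfected, compound added for 24 h, transcripts amplified, fluorescently labelled and sized by capillary electrophoresis; curve fitting bidirectional against DMSO.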

[5] = ATG_M_32_CIS: Attagene CIS-FACTORIAL HepG2 Assay for M32 Transcription Factor (Internal Marker) (AID 2282949); conditions: HepG2 Attagene cis-factorial M32 reporter, mRNA; actives raise or lower the signal;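 further: background control marker of the multiplexed CIS panel rather than a real target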
In short: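 HepG2 transfectants (cis-regulated reporter transcription units) dosed 24 h. Reporter mRNA by RT-PCR plus CE, analysed as gain or loss relative to DMSO.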

[6] = ATG_M_06_CIS: Attagene CIS-FACTORIAL HepG2 Assay for M06 Transcription Factor (Internal Marker) (AID 2282950); conditions: HepG2 Attagene CIS-FACTORIAL M06 internal marker reporter; actives raise or lower the signal
In short: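 HepG2 cells transiently transfected with cis-regulated multiple reporter transcription units were exposed to chemical for 24 h; reporter mRNA was quantified by RT-PCR, 6-FAM primer labelling, HpaI digestion and capillary electrophoresis, fitted bidirectionally against DMSO.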

[7] = target: Hypoxia-inducible factor 1-alpha (Homo sapiens) (UniProt Q16665); experiment: ATG_HIF1a_CIS: Attagene CIS-FACTORIAL HepG2 Assay for human Hypoxia Inducible Factor 1 (HIF1A) (AID 2282951); conditions: HepG2 Attagene cis-factorial HIF1a reporter transcription; actives raise or lower the signal
Chain of Hypoxia-inducible factor 1-alpha (Homo sapiens) (Q16665 whole entry, looked up): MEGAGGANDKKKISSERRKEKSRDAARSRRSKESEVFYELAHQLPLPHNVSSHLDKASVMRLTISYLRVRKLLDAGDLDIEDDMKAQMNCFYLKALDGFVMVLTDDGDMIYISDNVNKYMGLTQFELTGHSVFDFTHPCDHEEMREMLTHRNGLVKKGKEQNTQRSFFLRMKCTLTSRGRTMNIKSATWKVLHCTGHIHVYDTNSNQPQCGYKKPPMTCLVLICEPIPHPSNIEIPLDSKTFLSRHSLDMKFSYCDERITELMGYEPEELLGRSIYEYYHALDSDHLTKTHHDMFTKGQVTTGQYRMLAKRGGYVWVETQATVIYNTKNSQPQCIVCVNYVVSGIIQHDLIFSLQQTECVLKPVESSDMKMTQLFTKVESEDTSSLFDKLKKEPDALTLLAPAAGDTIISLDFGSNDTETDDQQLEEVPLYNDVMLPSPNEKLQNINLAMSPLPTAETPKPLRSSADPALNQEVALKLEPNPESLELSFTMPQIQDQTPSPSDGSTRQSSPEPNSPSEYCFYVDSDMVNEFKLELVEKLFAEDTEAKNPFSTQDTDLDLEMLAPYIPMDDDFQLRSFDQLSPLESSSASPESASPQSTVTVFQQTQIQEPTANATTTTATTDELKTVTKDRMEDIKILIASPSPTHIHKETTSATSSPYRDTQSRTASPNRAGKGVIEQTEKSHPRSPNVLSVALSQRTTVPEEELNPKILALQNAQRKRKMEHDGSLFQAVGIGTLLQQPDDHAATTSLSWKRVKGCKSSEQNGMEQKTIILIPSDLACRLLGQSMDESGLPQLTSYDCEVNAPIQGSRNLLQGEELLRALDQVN
In short: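 Endogenous-TF cis reporter readout, human HepG2 cells, 24 h incubation; mRNA detected via RT-PCR and capillary electrophoresis fluorescence; DMSO-normalised bidirectional fitting.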

[8] = target: Heat shock factor protein 1 (Homo sapiens) (UniProt Q00613); experiment: ATG_HSE_CIS: Attagene CIS-FACTORIAL HepG2 Assay for human Heat Shock Transcription Factor 1 (HSE) (AID 2282953); conditions: HepG2 HSE cis-reporter, Attagene RNA transcription; actives raise or lower the signal
Chain of Heat shock factor protein 1 (Homo sapiens) (Q00613 whole entry, looked up): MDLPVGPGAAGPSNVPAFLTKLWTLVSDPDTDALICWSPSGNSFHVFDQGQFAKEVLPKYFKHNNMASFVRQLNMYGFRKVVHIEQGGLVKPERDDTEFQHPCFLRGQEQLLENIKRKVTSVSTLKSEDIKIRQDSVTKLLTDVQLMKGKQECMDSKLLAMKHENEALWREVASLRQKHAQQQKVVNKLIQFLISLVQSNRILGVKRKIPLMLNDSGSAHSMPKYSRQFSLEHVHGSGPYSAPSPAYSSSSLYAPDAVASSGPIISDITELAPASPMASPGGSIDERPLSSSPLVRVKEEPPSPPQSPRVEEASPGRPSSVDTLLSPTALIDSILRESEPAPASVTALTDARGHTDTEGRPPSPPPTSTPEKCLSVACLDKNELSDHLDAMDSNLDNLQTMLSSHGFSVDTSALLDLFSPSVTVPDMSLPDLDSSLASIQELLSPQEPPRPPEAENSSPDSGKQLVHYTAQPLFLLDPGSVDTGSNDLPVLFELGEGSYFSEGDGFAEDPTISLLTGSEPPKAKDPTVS
In short: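 HepG2 cells transiently transfected with multiple reporter transcription units under cis-regulatory promoter control, measuring endogenous transcription factor activity. After 24 h chemical exposure, reporter mRNA quantified by RT-PCR, fluorescent labelling, HpaI digestion and capillary electrophoresis; bidirectional fit versus DMSO.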

[9] = ATG_MRE_CIS: Attagene CIS-FACTORIAL HepG2 Assay for human Metal Responsive Element (MRE) (AID 2282954); conditions: HepG2 MRE cis-reporter transcription, Attagene multiplex; actives raise or lower the signal
In short: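 Cells were transfected with cis-promoter reporter transcription units, then dosed for 24 h. RNA was reverse-transcribed, amplified, fluorescently labelled and resolved by capillary electrophoresis, and activity was fitted in both directions relative to DMSO.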

[10] = target: Paired box protein Pax-6 (Homo sapiens) (UniProt P26367); experiment: ATG_Pax6_CIS: Attagene CIS-FACTORIAL HepG2 Assay for human Paired Box 6 (PAX6) (AID 2282956); conditions: HepG2 CIS-FACTORIAL PAX6 reporter transcription, RNA readout; actives raise or lower the signal
Chain of Paired box protein Pax-6 (Homo sapiens) (P26367 whole entry, looked up): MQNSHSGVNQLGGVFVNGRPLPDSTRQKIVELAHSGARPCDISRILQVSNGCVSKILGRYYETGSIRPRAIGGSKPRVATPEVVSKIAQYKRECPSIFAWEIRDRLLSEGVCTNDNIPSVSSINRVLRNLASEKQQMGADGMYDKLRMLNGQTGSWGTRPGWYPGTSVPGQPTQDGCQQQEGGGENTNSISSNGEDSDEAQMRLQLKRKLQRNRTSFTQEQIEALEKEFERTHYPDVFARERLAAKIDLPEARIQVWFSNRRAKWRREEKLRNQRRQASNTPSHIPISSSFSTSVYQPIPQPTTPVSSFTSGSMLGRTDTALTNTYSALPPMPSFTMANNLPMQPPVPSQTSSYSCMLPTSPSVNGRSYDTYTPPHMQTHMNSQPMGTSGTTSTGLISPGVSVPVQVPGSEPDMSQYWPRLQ
In short: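 Fluorescent RT-PCR products separated by capillary electrophoresis report PAX6-linked promoter mRNA in HepG2 cells 24 h post-dose. Curves fitted bidirectionally, DMSO as negative control.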

[11] = ATG_PXRE_CIS: Attagene CIS-FACTORIAL HepG2 Assay for human Pregnane X Receptor Element (PXRE) (AID 2282957); conditions: HepG2 Attagene CIS-FACTORIAL PXRE reporter, mRNA; actives raise or lower the signal
In short: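 Reporter transcripts under endogenous PXR-responsive cis-regulation quantified from total RNA of transfected HepG2 cells 24 h post-dosing, via RT-PCR with fluorescent primer extension and capillary electrophoresis. Gain or loss of signal fitted against DMSO baseline.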

[12] = ATG_RORE_CIS: Attagene CIS-FACTORIAL HepG2 Assay for human RAR-related Orphan Receptor Element (RORE) (AID 2282959); conditions: HepG2 Attagene cis-factorial RORE reporter, mRNA; actives raise or lower the signal
In short: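 Measured here: transcript induction of a cis-regulated reporter in HepG2 cells transiently transfected via FuGene 6. After 24 h, RNA was processed by RT-PCR and fluorescent capillary electrophoresis; DMSO defined baseline activity.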

[13] = ATG_Sox_CIS: Attagene CIS-FACTORIAL HepG2 Assay for human SRY-box transcription factor (SOX) (AID 2282960); conditions: HepG2 Attagene cis-factorial SOX reporter, mRNA; actives raise or lower the signal
In short: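 Using transiently transfected HepG2 cells, reporter transcription driven by cis elements was assessed 24 h after dosing. Signal was fluorescence of capillary-separated RT-PCR products, with DMSO defining baseline activity.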

[14] = target: Transcription factor Sp1 (Homo sapiens) (UniProt P08047); experiment: ATG_Sp1_CIS: Attagene CIS-FACTORIAL HepG2 Assay for human Specificity Protein 1 (Sp1) (AID 2282961); conditions: HepG2 Sp1 cis-reporter transcription, actives raise or lower the signal
Chain of Transcription factor Sp1 (Homo sapiens) (P08047 whole entry, looked up): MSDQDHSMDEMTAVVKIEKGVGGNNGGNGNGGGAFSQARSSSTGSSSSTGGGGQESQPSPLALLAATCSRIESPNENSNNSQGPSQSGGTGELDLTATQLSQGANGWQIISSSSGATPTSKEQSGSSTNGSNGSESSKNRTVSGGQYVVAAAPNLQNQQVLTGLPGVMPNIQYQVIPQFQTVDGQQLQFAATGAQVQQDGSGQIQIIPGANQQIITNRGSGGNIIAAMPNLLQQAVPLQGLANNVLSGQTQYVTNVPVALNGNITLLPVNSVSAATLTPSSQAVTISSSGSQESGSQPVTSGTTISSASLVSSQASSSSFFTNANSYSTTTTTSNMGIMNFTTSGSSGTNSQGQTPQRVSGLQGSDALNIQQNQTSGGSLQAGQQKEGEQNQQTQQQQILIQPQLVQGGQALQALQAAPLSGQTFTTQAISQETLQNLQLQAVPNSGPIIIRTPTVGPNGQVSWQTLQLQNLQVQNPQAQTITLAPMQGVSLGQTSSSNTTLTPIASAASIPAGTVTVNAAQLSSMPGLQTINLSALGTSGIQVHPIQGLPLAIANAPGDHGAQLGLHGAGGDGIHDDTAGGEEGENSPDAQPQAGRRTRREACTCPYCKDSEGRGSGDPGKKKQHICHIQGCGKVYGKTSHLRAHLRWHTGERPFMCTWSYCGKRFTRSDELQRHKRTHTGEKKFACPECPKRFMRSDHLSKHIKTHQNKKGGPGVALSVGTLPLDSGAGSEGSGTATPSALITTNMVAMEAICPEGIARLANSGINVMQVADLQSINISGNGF
In short: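 After transient transfection of HepG2 cells with cis-promoter reporter units and 24 h chemical treatment, reporter transcripts were quantified by RT-PCR and capillary electrophoresis fluorescence. Gain- and loss-of-signal fitted against DMSO.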

[15] = ATG_SREBP_CIS: Attagene CIS-FACTORIAL HepG2 Assay for human Sterol Regulatory Element Binding (SREBP) (AID 2282962); conditions: HepG2 Attagene cis-factorial SREBP reporter, mRNA; actives raise or lower the signal
In short: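 Endogenous factor activity is measured in HepG2 through multiplexed reporter units under cis-element control. Following a 24 h incubation, reporter transcripts are reverse-transcribed, PCR-amplified and sized by capillary electrophoresis; activity is fitted in both directions relative to DMSO.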

[16] = target: Signal transducer and activator of transcription 3 (Homo sapiens) (UniProt P40763); experiment: ATG_STAT3_CIS: Attagene CIS-FACTORIAL HepG2 Assay for human Signal Transducer and Activator of Transcription 3 (STAT3) (AID 2282963); conditions: HepG2, Attagene cis-factorial STAT3 reporter transcription; actives raise or lower the signal
Chain of Signal transducer and activator of transcription 3 (Homo sapiens) (P40763 whole entry, looked up): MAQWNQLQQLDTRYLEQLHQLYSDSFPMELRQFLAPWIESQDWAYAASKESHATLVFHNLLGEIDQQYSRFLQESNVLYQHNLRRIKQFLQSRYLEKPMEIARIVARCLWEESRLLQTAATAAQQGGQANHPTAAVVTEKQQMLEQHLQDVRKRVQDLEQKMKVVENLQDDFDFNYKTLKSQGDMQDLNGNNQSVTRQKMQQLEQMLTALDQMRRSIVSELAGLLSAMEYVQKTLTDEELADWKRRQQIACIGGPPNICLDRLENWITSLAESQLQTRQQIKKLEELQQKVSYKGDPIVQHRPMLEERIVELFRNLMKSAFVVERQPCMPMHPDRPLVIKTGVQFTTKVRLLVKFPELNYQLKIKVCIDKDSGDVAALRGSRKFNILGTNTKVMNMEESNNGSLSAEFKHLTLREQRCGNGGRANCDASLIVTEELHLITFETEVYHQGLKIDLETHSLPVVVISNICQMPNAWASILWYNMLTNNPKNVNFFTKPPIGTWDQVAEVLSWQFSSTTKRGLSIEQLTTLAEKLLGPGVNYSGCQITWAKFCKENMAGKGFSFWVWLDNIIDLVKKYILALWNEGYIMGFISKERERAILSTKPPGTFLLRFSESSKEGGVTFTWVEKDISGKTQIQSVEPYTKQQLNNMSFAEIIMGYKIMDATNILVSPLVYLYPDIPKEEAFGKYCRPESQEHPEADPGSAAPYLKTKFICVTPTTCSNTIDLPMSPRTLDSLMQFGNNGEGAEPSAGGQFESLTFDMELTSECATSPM
In short: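 HepG2, MRTU-transfected, 24 h dosing. RNA → RT → PCR → FAM label → HpaI → CE. Bidirectional fit vs DMSO.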

[17] = ATG_TA_CIS: Attagene CIS-FACTORIAL HepG2 Assay for human TA Basal Promoter (AID 2282964); conditions: HepG2 Attagene CIS-factorial TA basal promoter reporter; actives raise or lower the signal
In short: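 HepG2 cells transiently transfected with multiplexed cis-promoter reporter units, dosed 24 h. Reporter mRNA measured by RT-PCR, 6-FAM labelling, HpaI digestion and capillary electrophoresis; bidirectional fit versus DMSO baseline, serving as background control.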

[18] = ATG_PBREM_CIS: Attagene CIS-FACTORIAL HepG2 Assay for human Phenobarbital-responsive Enhancer Module (PBREM) (AID 2282955); conditions: HepG2 PBREM cis-reporter, Attagene multiplexed transcription; actives raise or lower the signal
In short: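 Readout: reporter mRNA, fluorescent RT-PCR fragments separated by capillary electrophoresis. System: HepG2 transiently transfected with cis-regulated reporter units. Exposure: 24 h. Analysis: bidirectional, DMSO baseline.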

[19] = ATG_PPRE_CIS: Attagene CIS-FACTORIAL HepG2 Assay for human Peroxisome Proliferator-activated Response Element (PPRE) (AID 2282958); conditions: HepG2 PPRE cis-element reporter, Attagene transcription factor profiling; actives raise or lower the signal
In short: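 After human HepG2 hepatoma cells were transiently transfected with cis-promoter reporter constructs, they were exposed to test chemicals for 24 hours. Reporter RNA was then reverse-transcribed, PCR-amplified, FAM-labeled, HpaI-digested and quantified by capillary electrophoresis.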

[20] = target: Hepatocyte nuclear factor 6 (Homo sapiens) (UniProt Q9UBC0); experiment: ATG_HNF6_CIS: Attagene CIS-FACTORIAL HepG2 Assay for human Hepatocyte Nuclear Factor 6 (HNF6) (AID 2282952); conditions: HepG2 Attagene cis-factorial HNF6 reporter transcription; actives raise or lower the signal
Chain of Hepatocyte nuclear factor 6 (Homo sapiens) (Q9UBC0 whole entry, looked up): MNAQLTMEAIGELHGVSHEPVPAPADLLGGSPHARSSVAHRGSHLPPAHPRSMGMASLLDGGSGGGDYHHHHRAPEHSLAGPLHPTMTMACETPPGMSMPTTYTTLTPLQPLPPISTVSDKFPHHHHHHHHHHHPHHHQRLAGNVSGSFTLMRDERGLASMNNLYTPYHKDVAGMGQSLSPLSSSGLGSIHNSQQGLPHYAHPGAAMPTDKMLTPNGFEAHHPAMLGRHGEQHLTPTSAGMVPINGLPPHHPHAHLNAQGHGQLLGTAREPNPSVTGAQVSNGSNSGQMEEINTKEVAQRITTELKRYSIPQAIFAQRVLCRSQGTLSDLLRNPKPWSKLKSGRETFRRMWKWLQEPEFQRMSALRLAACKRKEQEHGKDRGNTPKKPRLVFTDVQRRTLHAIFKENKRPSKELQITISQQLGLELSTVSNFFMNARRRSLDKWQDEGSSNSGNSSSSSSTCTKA
In short: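 Endogenous factor activity read in transiently transfected HepG2 via promoter-regulated reporter transcripts. RNA harvested 24 h post-dosing, reverse-transcribed, PCR-amplified, FAM-labelled, HpaI-digested and resolved by capillary electrophoresis; fitted in both directions against DMSO.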

Measured: AC50

COc1cc2c(c(OC)c1OC)-c1ccc(OC)c(=O)cc1[C@@H](NC(C)=O)CC2
active: [2] 0.0925 µM | [7] 0.619 µM
inactive: [1] | [3] | [4] | [5] | [6] | [8] | [9] | [10] | [11] | [12] | [13] | [14] | [15] | [16] | [17]

COc1cc(C(C)C)c2c(c1)S(=O)(=O)N(COc1cc(=O)n3cccc(OCCN4CCCCC4)c3n1)C2=O
inactive: [1] | [2] | [5] | [18] | [16] | [17]
active: [3] 4.22 µM | [4] 5.08 µM | [6] 12.3 µM | [7] 5.04 µM | [8] 2.75 µM | [9] 9.28 µM | [10] 8.11 µM | [11] 3.27 µM | [12] 8.25 µM | [13] 4.26 µM | [14] 3.94 µM | [15] 3.78 µM

CCN(CC)C(=S)SSC(=S)N(CC)CC
active: [1] 153 µM | [2] 67.8 µM | [4] 81.3 µM | [8] 111 µM | [9] 148 µM | [18] 166 µM | [10] 137 µM | [11] 161 µM | [13] 100 µM | [14] 150 µM | [15] 157 µM
inactive: [3] | [5] | [6] | [19] | [12] | [16] | [17]

CCCCCOC(C)=O
inactive: [1] | [2] | [3] | [4] | [5] | [6] | [7] | [20] | [8] | [9] | [18] | [10] | [11] | [12] | [13] | [14] | [15] | [16] | [17]
